# Target: POU1 (OCT1 POU domain) (human, UniProt P14859 260-458)
# Assay: EMSA-SELEX-seq; no BOB1; 20 mM Tris-HCl pH 7.6, 140 mM NaCl, 10% glycerol, 0.5 mM EDTA, 0.05% Triton X-100, 0.1 mg/mL BSA, 0.1 mg/mL poly(dI-dC), 5 mM DTT, room temperature, 20 min; high values mean tight binding
# Details: protein: recombinant; dsDNA, one strand shown
# Procedure, shortened: (§1)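 After expression in E. coli BL21, tagged POU-domain proteins were purified under denaturing conditions and then renatured. Each binding reaction held 30 ng protein and 300 ng of a PCR-amplified double-stranded random 35-nt library in 20 μL Tris–HCl pH 7.6 binding buffer, with or without 28 ng coactivator protein, for 20 min at RT. Bands holding complexes were cut from native 6% PAGE, eluted and PCR-amplified across four rounds, and the output was Illumina-sequenced. The value given for binding preference is the share, in percent, of sequenced 8-mers fitting a motif pattern.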
# POU1 (OCT1 POU domain), sequence (P14859 260-458): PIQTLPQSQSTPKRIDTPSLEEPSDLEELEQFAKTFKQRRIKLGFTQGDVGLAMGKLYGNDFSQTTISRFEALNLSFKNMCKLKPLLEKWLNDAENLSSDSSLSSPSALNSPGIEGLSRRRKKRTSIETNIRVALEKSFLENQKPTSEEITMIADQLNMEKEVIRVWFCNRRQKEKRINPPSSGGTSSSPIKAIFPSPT
row,Sequence,binding signal
1,ATTAAAAT,0.614 % of ANNNNAAN 8-mers
2,AGGTGAAT,0.108 % of ANNNNAAN 8-mers
3,AGGACAAC,0.0198 % of ANNNNAAN 8-mers
4,ACTTTAAT,0.0824 % of ANNNNAAN 8-mers
5,AGATGAAG,0.0328 % of ANNNNAAN 8-mers
6,ATTTAAAT,2.83 % of ANNNNAAN 8-mers
7,ATCTAAAC,0.0229 % of ANNNNAAN 8-mers
8,ACATAAAG,0.0934 % of ANNNNAAN 8-mers
9,ATCGGAAT,0.0717 % of ANNNNAAN 8-mers
10,AGGGCAAT,0.0442 % of ANNNNAAN 8-mers
11,AAGATAAG,0.045 % of ANNNNAAN 8-mers
12,ACTGGAAT,0.074 % of ANNNNAAN 8-mers
13,ACACTAAT,0.0568 % of ANNNNAAN 8-mers
14,ATCAAAAC,0.0465 % of ANNNNAAN 8-mers
15,AGCTCAAA,0.0252 % of ANNNNAAN 8-mers
16,AATGCAAT,0.0862 % of ANNNNAAN 8-mers
17,AAGGTAAG,0.0416 % of ANNNNAAN 8-mers
18,ACTACAAG,0.0194 % of ANNNNAAN 8-mers
19,AGATGAAA,0.0629 % of ANNNNAAN 8-mers
20,ATAAAAAC,0.066 % of ANNNNAAN 8-mers

row,Sequence,binding signal
1,AGACAAAT,0.114 % of ANNNNAAN 8-mers
2,AAATCAAG,0.098 % of ANNNNAAN 8-mers
3,AACGGAAG,0.0168 % of ANNNNAAN 8-mers
4,ACGGGAAT,0.0641 % of ANNNNAAN 8-mers
5,AGCGGAAG,0.0202 % of ANNNNAAN 8-mers
6,ATTGAAAG,0.0603 % of ANNNNAAN 8-mers
7,AGGCCAAC,0.0107 % of ANNNNAAN 8-mers
8,ATCCGAAC,0.0217 % of ANNNNAAN 8-mers
9,ATCAGAAG,0.0271 % of ANNNNAAN 8-mers
10,AGCATAAA,0.204 % of ANNNNAAN 8-mers
11,ACGAAAAA,0.0431 % of ANNNNAAN 8-mers
12,AGTACAAA,0.0336 % of ANNNNAAN 8-mers
13,ATAAGAAC,0.0362 % of ANNNNAAN 8-mers
14,AGAGTAAG,0.0305 % of ANNNNAAN 8-mers
15,ATTCAAAG,0.281 % of ANNNNAAN 8-mers
16,AGGGCAAG,0.0294 % of ANNNNAAN 8-mers
17,AAAGAAAG,0.0679 % of ANNNNAAN 8-mers
18,ATCACAAT,0.045 % of ANNNNAAN 8-mers
19,AACCGAAT,0.0412 % of ANNNNAAN 8-mers
20,AGTTGAAC,0.0259 % of ANNNNAAN 8-mers

# Target: T1, POU2 (OCT2 POU domain) (human, UniProt P09086 175-386)
# T1 sequence: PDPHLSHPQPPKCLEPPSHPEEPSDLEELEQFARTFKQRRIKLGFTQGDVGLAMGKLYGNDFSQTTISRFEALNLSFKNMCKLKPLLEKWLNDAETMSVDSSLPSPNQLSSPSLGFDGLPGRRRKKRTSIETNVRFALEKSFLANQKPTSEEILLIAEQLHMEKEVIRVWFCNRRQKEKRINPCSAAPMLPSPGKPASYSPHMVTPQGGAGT
# Assay: as above
# Details: protein: recombinant; dsDNA, one strand shown
# Procedure, shortened: as §1
row,Sequence,binding signal
1,ATTAAAAT,0.636 % of ANNNNAAN 8-mers
2,AGGTGAAT,0.119 % of ANNNNAAN 8-mers
3,AGGACAAC,0.0305 % of ANNNNAAN 8-mers
4,ACTTTAAT,0.103 % of ANNNNAAN 8-mers
5,AGATGAAG,0.0368 % of ANNNNAAN 8-mers
6,ATTTAAAT,2.38 % of ANNNNAAN 8-mers
7,ATCTAAAC,0.0374 % of ANNNNAAN 8-mers
8,ACATAAAG,0.108 % of ANNNNAAN 8-mers
9,ATCGGAAT,0.0869 % of ANNNNAAN 8-mers
10,AGGGCAAT,0.0558 % of ANNNNAAN 8-mers
11,AAGATAAG,0.0593 % of ANNNNAAN 8-mers
12,ACTGGAAT,0.0765 % of ANNNNAAN 8-mers
13,ACACTAAT,0.0811 % of ANNNNAAN 8-mers
14,ATCAAAAC,0.0443 % of ANNNNAAN 8-mers
15,AGCTCAAA,0.0213 % of ANNNNAAN 8-mers
16,AATGCAAT,0.0949 % of ANNNNAAN 8-mers
17,AAGGTAAG,0.0478 % of ANNNNAAN 8-mers
18,ACTACAAG,0.0201 % of ANNNNAAN 8-mers
19,AGATGAAA,0.0558 % of ANNNNAAN 8-mers
20,ATAAAAAC,0.0633 % of ANNNNAAN 8-mers

row,Sequence,binding signal
1,AGACAAAT,0.0748 % of ANNNNAAN 8-mers
2,AAATCAAG,0.0926 % of ANNNNAAN 8-mers
3,AACGGAAG,0.0259 % of ANNNNAAN 8-mers
4,ACGGGAAT,0.0725 % of ANNNNAAN 8-mers
5,AGCGGAAG,0.0196 % of ANNNNAAN 8-mers
6,ATTGAAAG,0.0604 % of ANNNNAAN 8-mers
7,AGGCCAAC,0.0115 % of ANNNNAAN 8-mers
8,ATCCGAAC,0.0219 % of ANNNNAAN 8-mers
9,ATCAGAAG,0.0363 % of ANNNNAAN 8-mers
10,AGCATAAA,0.213 % of ANNNNAAN 8-mers
11,ACGAAAAA,0.0409 % of ANNNNAAN 8-mers
12,AGTACAAA,0.0328 % of ANNNNAAN 8-mers
13,ATAAGAAC,0.0518 % of ANNNNAAN 8-mers
14,AGAGTAAG,0.0466 % of ANNNNAAN 8-mers
15,ATTCAAAG,0.201 % of ANNNNAAN 8-mers
16,AGGGCAAG,0.0322 % of ANNNNAAN 8-mers
17,AAAGAAAG,0.0719 % of ANNNNAAN 8-mers
18,ATCACAAT,0.0518 % of ANNNNAAN 8-mers
19,AACCGAAT,0.0363 % of ANNNNAAN 8-mers
20,AGTTGAAC,0.0253 % of ANNNNAAN 8-mers
